Experimental findings from PubChem BioAssay (NCATS) are described below.

Values joined by “and” are separate entries in the source; they are usually repeats but may differ in a detail not shown here. Equal entries are not always repeated. Records with an inconclusive call do not appear. A number with no mark means an inactive call. Active and inactive are the calls of the source. The call rests on the fitted dose curve; in most records, active means well fitted cell-killing curve with a large enough effect; inconclusive means small, poorly fitted or top-dose-only effect, or effect the other way; inactive means no such curve, though single readings can be large or run the other way.

Usually viability stands for a read-out of living cells in per cent, often relative to untreated cells.
Potency means the concentration at half of the fitted maximal effect.

One assay in a line: Quantitative High-Throughput drug screen in 47 multiple myeloma cell lines against the NCATS MIPE library collection: SKMM1_PLB cell viability assay (AID 1919863). Further: nearly all actives have a fitted effect of over 35% in size. The settings on record: SKMM1 myeloma viability, CellTiter-Glo ATP, 48 h; viability: stronger effect = lower value. The method, boiled down:
(§1)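 Plated at 500 cells per well, myeloma lines received MIPE 4.0 compounds by pin tool. Following 48 h culture at 37 °C, CellTiter-Glo luminescence gave viability relative to DMSO and media-only controls.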
(In general: In ATP-based viability assays light output follows the ATP content of the culture.)
Take `c1ccc([C@H]2CN3CCSC3=N2)cc1`: the viability was 159%.

As to `Cc1[nH]c(=O)c(C#N)cc1-c1ccncc1`, the viability was 106%.

In the case of `NC(=O)c1ccc(I)c([N+](=O)[O-])c1`, the viability is 102%.

Regarding `N[C@@H]1CONC1=O`, the viability is 132%.

Regarding `OCCn1cc(-c2cnc3nnn(Cc4ccc5ncccc5c4)c3n2)cn1`, the Potency was 16.6 µM (active).

In the case of `Fc1ccc(Cl)cc1-c1nc(Nc2ccncc2)c2nccnc2n1`, the viability is 120%.

Consider `O=C1[C@H](Cc2ccc(O)cc2)N2C(=O)CCN(C(=O)NCc3ccccc3)[C@H]2CN1Cc1cccc2ccccc12`, for which the Potency is 6.62 µM (active).

Turning to `CCN(CC)CCCC(C)Nc1nc(C)cc(Nc2ccc3nc(C)cc(N)c3c2)n1` (configuration not stated), the viability is 123%.

Take `NC(=O)c1cnccn1`: the viability was 112%.

In the case of `Cc1cn[nH]c1`, the Potency is 0.0662 µM (active).

With `CC(C=CC1=C(C)CCCC1(C)C)=CC=CC(C)=CC(=O)O`, the Potency was 14.8 µM (active).

For `CCOc1cc(N2CCC(O)CC2)ccc1Nc1ncc2c(n1)N(C)c1ccccc1C(=O)N2C`, the Potency is 11.8 µM (active).

As for `O=C(C1CC1)N1CC[C@@H](Cn2c(-c3ccc(-c4ccc5occc5c4)cc3)nc3cnccc32)C1`, the viability was 107%.

In the case of `Cn1cnc2c(F)c(Nc3ccc(Br)cc3Cl)c(C(=O)NOCCO)cc21`, the Potency was 1.18 µM (active).

Turning to `COc1ccc([C@@H]2CC(=O)c3c(O)cc(O[C@@H]4O[C@H](CO[C@@H]5O[C@@H](C)[C@H](O)[C@@H](O)[C@@H]5O)[C@@H](O)[C@H](O)[C@@H]4O)cc3O2)cc1O`, the viability is 111% and 110%.

For the compound `COc1cc(Nc2ncc3c(n2)-c2ccc(Cl)cc2C(c2c(F)cccc2OC)=NC3)ccc1C(=O)O`, the viability was 78.9%.

A short description of another assay: Quantitative High-Throughput drug screen in 47 multiple myeloma cell lines against the NCATS MIPE library collection: U266_ATCC cell viability assay (AID 1919864). Further: nearly all actives have a fitted effect of over 35% in size.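 On viability (% of DMSO control): 0% = media-only wells without cells and 100% = DMSO-only wells.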 The following applies: U266 myeloma viability, CellTiter-Glo ATP luminescence, 48 h; series mostly up to 45.8 µM; viability (% of DMSO control): at the top concentration. The method, boiled down:
as §1
Regarding `CCn1c(-c2nonc2N)nc2c(C#CC(C)(C)O)ncc(OC[C@H]3CCCNC3)c21`, the Potency is 23.5 µM (active).

With `c1ccc([C@H]2CN3CCSC3=N2)cc1`, the “viability (% of DMSO control)” value is 127%.

Consider `N[C@@H]1CONC1=O`, for which the “viability (% of DMSO control)” value is 125%.

In the case of `CCOc1ccc(Cc2cc([C@@H]3O[C@H](CO)[C@@H](O)[C@H](O)[C@@H]3O)ccc2Cl)cc1`, the “viability (% of DMSO control)” value was 141%.

With `OCCn1cc(-c2cnc3nnn(Cc4ccc5ncccc5c4)c3n2)cn1`, the Potency is 2.09 µM (active).

Regarding `Fc1ccc(Cl)cc1-c1nc(Nc2ccncc2)c2nccnc2n1`, the “viability (% of DMSO control)” value was 129%.

With `CN(C)c1ccc(Nc2nc(N)n(C(=O)c3c(F)cccc3F)n2)cc1`, the Potency was 18.7 µM (active).

With `N=c1nc(N2CCCCC2)cc(N)n1O`, the “viability (% of DMSO control)” value is 136%.

As for `CC(C)(C)NCC(O)c1ccc(O)c(CO)c1` (configuration not stated), the “viability (% of DMSO control)” value was 133%.

On to `C[C@H](NC(=O)Cc1cc(F)cc(F)c1)C(=O)N[C@@H]1C(=O)N(C)c2ccccc2-c2ccccc21`, for which the Potency is 16.6 µM (active).

As for `COCCNCCCn1c(C(=O)CF)c(-c2ccc(C)cc2)c2c(N)ncnc21`, the “viability (% of DMSO control)” value is 112%.

For `Cc1cn[nH]c1`, the Potency was 0.662 µM (active).

Turning to `CC(C=CC1=C(C)CCCC1(C)C)=CC=CC(C)=CC(=O)O`, the Potency was 2.09 µM (active).

Take `O=C1CCc2cc(OCCCCc3nnnn3C3CCCCC3)ccc2N1`: the “viability (% of DMSO control)” value is 120%.

With `Cc1cc(Nc2nc(N[C@@H](C)c3ncc(F)cn3)ncc2Cl)n[nH]1`, the Potency is 9.35 µM (active).

With `Cn1cnc2c(F)c(Nc3ccc(Br)cc3Cl)c(C(=O)NOCCO)cc21`, the Potency is 5.26 µM (active).

`COc1ccc([C@@H]2CC(=O)c3c(O)cc(O[C@@H]4O[C@H](CO[C@@H]5O[C@@H](C)[C@H](O)[C@@H](O)[C@@H]5O)[C@@H](O)[C@H](O)[C@@H]4O)cc3O2)cc1O`: the “viability (% of DMSO control)” value is 140%.

With `COc1cc(Nc2ncc3c(n2)-c2ccc(Cl)cc2C(c2c(F)cccc2OC)=NC3)ccc1C(=O)O`, the “viability (% of DMSO control)” value is 103%.

A further assay in a line: Quantitative High-Throughput drug screen in 47 multiple myeloma cell lines against the NCATS MIPE library collection: XG6_PLB cell viability assay (AID 1919865). Further: nearly all actives have a fitted effect of over 40% in size.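 On viability (% of control): 100% = DMSO-only wells and 0% = media-only wells.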 The settings on record: XG6 myeloma viability, CellTiter-Glo ATP luminescence, 48 h; series mostly up to 45.8 µM; viability (% of control): at the top concentration. The method, boiled down:
as §1
Consider `CCn1c(-c2nonc2N)nc2c(C#CC(C)(C)O)ncc(OC[C@H]3CCCNC3)c21`, for which the Potency was 18.7 µM (active).

For `c1ccc([C@H]2CN3CCSC3=N2)cc1`, the Potency is 23.5 µM (active).

Regarding `Cc1[nH]c(=O)c(C#N)cc1-c1ccncc1`, the Potency was 5.9 µM (active).

As for `N[C@@H]1CONC1=O`, the “viability (% of control)” value was 97%.

On to `CCOc1ccc(Cc2cc([C@@H]3O[C@H](CO)[C@@H](O)[C@H](O)[C@@H]3O)ccc2Cl)cc1`, for which the Potency was 3.32 µM (active).

Turning to `OCCn1cc(-c2cnc3nnn(Cc4ccc5ncccc5c4)c3n2)cn1`, the “viability (% of control)” value was 99.4%.

For the compound `Fc1ccc(Cl)cc1-c1nc(Nc2ccncc2)c2nccnc2n1`, the Potency was 3.32 µM (active).

With `Cc1cccc(-c2[nH]c(C(C)(C)C)nc2-c2ccc3nccnc3c2)n1`, the Potency is 3.32 µM (active).

Turning to `CN(C)c1ccc(Nc2nc(N)n(C(=O)c3c(F)cccc3F)n2)cc1`, the Potency is 3.72 µM (active).

In the case of `CNC[C@H](O)c1cccc(O)c1`, the “viability (% of control)” value was 111%.

For `N=c1nc(N2CCCCC2)cc(N)n1O`, the Potency is 23.5 µM (active).

For the compound `CC(C)(C)NCC(O)c1ccc(O)c(CO)c1` (configuration not stated), the “viability (% of control)” value is 101%.

Take `C[C@H](NC(=O)Cc1cc(F)cc(F)c1)C(=O)N[C@@H]1C(=O)N(C)c2ccccc2-c2ccccc21`: the Potency is 4.69 µM (active).

As for `CC1(C)CNc2cc(NC(=O)c3cccnc3NCc3ccncc3)ccc21`, the Potency was 0.372 µM (active).

With `O=C1[C@H](Cc2ccc(O)cc2)N2C(=O)CCN(C(=O)NCc3ccccc3)[C@H]2CN1Cc1cccc2ccccc12`, the Potency was 4.18 µM (active).

Turning to `Cc1ccnc(NS(=O)(=O)c2ccc(NC(=O)Nc3ccc(S(=O)(=O)Nc4nccc(C)n4)cc3)cc2)n1`, the Potency is 4.18 µM (active).

For `COCC(=O)NCC=Cc1ccc2ncnc(Nc3ccc(Oc4ccc(C)nc4)c(C)c3)c2c1`, the Potency is 16.6 µM (active).

`Cc1cn[nH]c1`: the Potency was 0.296 µM (active).

Turning to `CC(C=CC1=C(C)CCCC1(C)C)=CC=CC(C)=CC(=O)O`, the Potency was 935 nM (active) and 5.26 µM (active).

On to `Cc1cc(Nc2nc(N[C@@H](C)c3ncc(F)cn3)ncc2Cl)n[nH]1`, for which the Potency is 2.96 µM (active).

Regarding `Cn1cnc2c(F)c(Nc3ccc(Br)cc3Cl)c(C(=O)NOCCO)cc21`, the Potency was 0.418 µM (active).

As for `COc1ccc([C@@H]2CC(=O)c3c(O)cc(O[C@@H]4O[C@H](CO[C@@H]5O[C@@H](C)[C@H](O)[C@@H](O)[C@@H]5O)[C@@H](O)[C@H](O)[C@@H]4O)cc3O2)cc1O`, the Potency is 5.9 µM (active).

Turning to `O=S(=O)(N=Cc1c(O)ccc2ccccc12)c1cccs1`, the Potency was 0.0935 µM (active).
